Laboratory results published in PubChem BioAssay.
Results filed as inconclusive are left out. Calls of active or inactive are those of the source.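 Rule for the calls, unless noted: active = GFP response above 150% of the DMSO control; inconclusive = Fewer than 70 cells counted for a yeast strain; inactive = the rest.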

Key:
[1] = rapamycin-like changes in RPL19A-GFP expression – cell-based, S. cerevisiae, multiplex flow cytometry, primary screen (AID 1862; in the data active = percent of DMSO control GFP below about 86%;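 note: lower values mimic rapamycin by blocking the RPL19A rise seen in DMSO cells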); settings: S. cerevisiae RPL19A-GFP strain, flow cytometry fluorescence, 3 h; at 10 µM; stronger effect = lower value
[2] = TOR pathway GLN3 branch reporter MEP2-GFP changes – S. cerevisiae, multiplex flow cytometry, primary screen (AID 1867;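 active = GFP response, as percent of the DMSO control, above the screen-wide mean plus 3 SD, about 139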;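 note: median GFP channel fluorescence of barcode-gated MEP2-GFP cells measured by flow cytometry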); settings: S. cerevisiae MEP2-GFP strain, 3 h, at 10 µM, stronger effect = higher value, 100% means same as DMSO wells
[3] = TOR pathway RTG branch CIT2 reporter changes – S. cerevisiae, GFP fusion, multiplex flow cytometry, primary screen (AID 1870;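 active = percent response above a set limit, the screen-wide mean plus 3 SD, cut at about 130% in these data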;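 note: barcoded CIT2-GFP strain pooled with four other GFP strains with rapamycin as positive control; median GFP fluorescence per well over plate mean of DMSO wells so 100% = DMSO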); settings: S. cerevisiae CIT2-GFP expression, 3 h, at 10 µM, stronger effect = higher value
[4] = TOR pathway LAP4-GFP level changes – S. cerevisiae, multiplex flow cytometry, primary screen (AID 1873;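 active = GFP signal, as percent of the solvent control, above the screen mean plus 3 SD, about 149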); settings: S. cerevisiae LAP4-GFP expression, 3 h, at 10 µM, stronger effect = higher value
[5] = yeast AGP1-GFP level changes, GLN3 branch – cell-based, multiplex flow cytometry, S. cerevisiae, primary screen (AID 1887;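 active = GFP signal above the screen-wide mean plus 3 SD, that is over about 124.5% of the solvent control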;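 note: AGP1-GFP fusion strain of S. cerevisiae within a five-strain barcoded multiplex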); settings: 3 h, at 10 µM, stronger effect = higher value
[6] = hit retest on RPL19A-GFP reporter strain – cell-based, S. cerevisiae, flow cytometry, cherry picks, mother/daughter gates, confirmation (AID 2270;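 active = GFP response below 50% of the DMSO control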); settings: 3 h, at 10 µM, stronger effect = lower value, 100 = same GFP as DMSO wells
[7] = yeast TOR pathway reporter LAP4-GFP change – cell-based, cherry picks, flow cytometry, mother/daughter gates, confirmation (AID 2271;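 active = GFP response above 150% of the DMSO control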;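 note: ratio of sample to DMSO plate mean so 100% equals DMSO level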); settings: S. cerevisiae LAP4-GFP strain, 3 h, at 10 µM, stronger effect = higher value, 100 means same as DMSO control
[8] = TOR pathway reporter MEP2-GFP, retest of hits – S. cerevisiae, flow cytometry GFP, cherry picks, confirmation (AID 2272);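 note: ratio of well signal to plate DMSO mean so 100% equals DMSO level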; settings: S. cerevisiae MEP2-GFP strain, 3 h, at 10 µM, stronger effect = higher value
[9] = TOR pathway CIT2 reporter hit retest – S. cerevisiae, GFP fusion, cherry picks, mother/daughter gates, confirmation (AID 2274;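 active = GFP response above 150% of the DMSO level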); settings: S. cerevisiae CIT2-GFP strain, flow cytometry, 3 h, at 10 µM, stronger effect = higher value
[10] = reduced mouse 2C T cell binding to pMHC/ICAM-1 vesicles – MLPCN validation set, flow cytometry, LFA-1/ICAM-1 modulator project, pilot screen (AID 2523;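 active = response below a set limit, under 55% cells CD8-positive and vesicle-bound, and CD8 cells' 90th-percentile brightness under 279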;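 for vesicle binding response: mean PE anti-B7-1 fluorescence of CD8+ cells relative to row control; 100% = QL9-loaded vesicles with DMSO vehicle in the same plate row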); settings: 2C mouse CD8+ T cells, at 7 µM, stronger effect = lower value; double positive events: measured here: CD8+/vesicle+ event percentage
[11] = target: Integrin beta-1 (Homo sapiens) + Integrin alpha-4 (Homo sapiens) (UniProt P13612+P05556); experiment: alpha4beta1 integrin LIBS antibody binding reduction – U937 cells, HUTS-21 mAb, flow cytometry, validation set, VLA-4 allosteric modulator project, pilot screen (AID 2674;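 active = inhibition above 50%, about 3 SD of the validation set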;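 note: antibody binding induced by the VLA-4 ligand LDV present at three times its Kd; 0% = LDV ligand with antibody and no compound and 100% = antibody without LDV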); settings: HUTS-21 LIBS mAb binding, at 6.7 µM, stronger effect = higher value, binding induced by LDV ligand
[12] = calorie-restriction mimetic ROS inhibitors, yeast – validation compound set, pilot screen (AID 2706;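 active = superoxide response below 65% of plate, a cut near 3 SD across the whole screen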;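 note: yeast exposed to compound for one week at 30 degrees C before staining; 100% = mean of all compound wells on the same plate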); settings: S. cerevisiae aging, superoxide DHE fluorescence; at 10 µM; stronger effect = lower value
[13] = target: Beta-adrenergic receptor kinase 1 (Homo sapiens) (UniProt P25098); experiment: GRK2 binders displacing RNA aptamer, biochemical, validation, human GRK2, bead flow cytometry (AID 488806;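 active = aptamer binding inhibition above 30%, about 3 SD of noise from non-fluorescent compounds; inactive = inhibition at or below 30%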); settings: bead-bound GRK2, FAM-aptamer displacement, at 10 µM, stronger effect = higher value
[14] = target: Beta-2 adrenergic receptor (Homo sapiens) (UniProt P07550); experiment: agonist-induced loss of surface beta2AR – cell-based, FAP fluorogen, flow cytometry, validation set, pilot screen (AID 504459;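 active = percent response above 42, roughly 3 SD of non-fluorescent test compounds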;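 note: agonist-driven loss of surface beta2AR via internalization measured by FAP dye flow cytometry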); settings: Am2.2-beta2AR cells, at 10 µM, stronger effect = higher value
[15] = target: AP-2 complex subunit beta (Homo sapiens) (UniProt P63010); experiment: beta-arrestin/AP2 interaction blockers – biochemical, validation set, GST-AP2 beads, flow cytometry, pilot screen (AID 504541;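 active = inhibition above 54%, about 3 SD of non-fluorescent compounds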;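 note: AP2 carries R879A mutation and is captured from E. coli lysate; bead-bound FITC arrestin peptide fluorescence measuring arrestin peptide binding to AP2; 0% = DMSO wells and 100% = excess unlabeled arrestin peptide control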); settings: FITC arrestin peptide, at 10 µM, stronger effect = higher value, AP2 beta2 appendage fragment, R879A mutant
[16] = cytosolic pH regulators acting via V-ATPase – S. cerevisiae, pHLuorin, HTS validation (AID 504600; in the data active = response above about 15%;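 note: plate controls were DMSO for no effect and reference compound for full effect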); settings: V-ATPase proton transport, at 10 µM, stronger effect = higher value
[17] = tested on: anti-desmoglein-3 scFv antibody binding to human DSG3; experiment: blockers of pathogenic pemphigus antibody–desmoglein-3 binding – biochemical, validation compound set, bead-based, flow cytometry, pilot screen (AID 588368;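 active = binding below the plate cutoff, the plate median minus 3 SD, with a reading above zero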;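 note: signal is the median channel fluorescence of bead-bound GFP antibody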); settings: Protein G beads, DSG3-Fc, scFv-GFP binding, at 10 µM, stronger effect = lower value
[18] = Nile Red efflux blockade in pump-expressing yeast – validation compound set, multiplex, phenotypic, pilot screen (AID 588506;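 active = efflux inhibition above 0.42, the validation set average plus 4 SD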;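 note: Nile Red retained in cells so higher fluorescence means more efflux inhibition; 0 = negative control wells and 1 = enniatin B 25 µM full block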); settings: S. cerevisiae pump-expressing triplex, Nile Red efflux flow cytometry; at 10 µM; stronger effect = higher value; the pumps come from Candida albicans
[19] = target: ATP-binding cassette sub-family B member 6 (Homo sapiens) (UniProt Q9NP58); experiment: blockers of ABCB6-driven porphyrin uptake – K562-ABCB6 cells, flow cytometry, validation set, pilot screen (AID 588550;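 active = inhibition above the screen-wide mean plus 3 SD, about 51%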;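 note: 0% = DMSO wells and 100% = benzethonium chloride 70 µM positive control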); settings: K562-ABCB6 porphyrin accumulation, 1 h, at 10 µM, stronger effect = higher value
[20] = AML differentiation inducers, ER-HoxA9 marrow cells – cell-based, GFP/MAC1 double positive, flow cytometry, validation set, primary screen (AID 588685;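 active = differentiation response of at least 50%, scaled between solvent and reference control, from cells with both markers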;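 note: compound exposure lasts four days before antibody staining and flow analysis; 0% = DMSO wells and 100% = 5 µM fulvestrant positive control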); settings: stronger effect = higher value, normalized: vehicle 0, fulvestrant 100
[21] = measured here: daughter cell gate
[22] = measured here: mother cell gate
[23] = measured here: daughter cell gate response
[24] = measured here: mother cell gate response

Beta-2 adrenergic receptor (Homo sapiens), sequence (P07550 whole entry, looked up): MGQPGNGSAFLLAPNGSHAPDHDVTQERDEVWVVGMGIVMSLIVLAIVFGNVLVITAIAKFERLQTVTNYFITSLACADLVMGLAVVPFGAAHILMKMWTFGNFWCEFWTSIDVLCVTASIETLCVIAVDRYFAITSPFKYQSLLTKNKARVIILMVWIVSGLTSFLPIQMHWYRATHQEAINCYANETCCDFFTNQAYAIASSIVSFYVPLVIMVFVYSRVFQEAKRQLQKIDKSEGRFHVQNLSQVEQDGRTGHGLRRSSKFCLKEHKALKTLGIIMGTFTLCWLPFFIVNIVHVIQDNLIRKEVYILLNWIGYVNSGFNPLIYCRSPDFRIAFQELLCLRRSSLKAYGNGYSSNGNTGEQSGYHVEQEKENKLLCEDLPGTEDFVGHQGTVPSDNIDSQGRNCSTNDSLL
Integrin beta-1 (Homo sapiens) + Integrin alpha-4 (Homo sapiens), sequence (P05556 whole entry, looked up): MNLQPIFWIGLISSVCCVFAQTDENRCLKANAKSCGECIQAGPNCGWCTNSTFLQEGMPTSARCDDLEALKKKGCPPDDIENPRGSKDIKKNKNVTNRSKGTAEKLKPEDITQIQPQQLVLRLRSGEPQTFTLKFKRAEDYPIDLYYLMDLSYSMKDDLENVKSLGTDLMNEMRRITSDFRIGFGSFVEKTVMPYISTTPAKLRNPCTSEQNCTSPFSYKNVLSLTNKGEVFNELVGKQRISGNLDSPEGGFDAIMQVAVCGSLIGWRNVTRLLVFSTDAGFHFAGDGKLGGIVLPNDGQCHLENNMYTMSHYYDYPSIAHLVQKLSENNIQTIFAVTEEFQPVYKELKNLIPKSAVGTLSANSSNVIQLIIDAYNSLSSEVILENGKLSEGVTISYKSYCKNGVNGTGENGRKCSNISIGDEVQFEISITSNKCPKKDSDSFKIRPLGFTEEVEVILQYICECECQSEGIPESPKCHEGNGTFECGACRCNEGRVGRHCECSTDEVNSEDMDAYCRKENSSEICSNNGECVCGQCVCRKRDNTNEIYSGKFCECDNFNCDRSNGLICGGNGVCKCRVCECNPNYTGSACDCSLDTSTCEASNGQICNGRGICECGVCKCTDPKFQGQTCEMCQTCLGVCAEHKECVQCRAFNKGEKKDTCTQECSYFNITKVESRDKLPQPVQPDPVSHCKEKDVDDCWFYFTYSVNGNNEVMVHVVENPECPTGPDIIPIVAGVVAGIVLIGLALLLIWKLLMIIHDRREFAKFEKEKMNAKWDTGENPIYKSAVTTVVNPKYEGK
Integrin beta-1 (Homo sapiens) + Integrin alpha-4 (Homo sapiens), sequence (P13612 whole entry, looked up): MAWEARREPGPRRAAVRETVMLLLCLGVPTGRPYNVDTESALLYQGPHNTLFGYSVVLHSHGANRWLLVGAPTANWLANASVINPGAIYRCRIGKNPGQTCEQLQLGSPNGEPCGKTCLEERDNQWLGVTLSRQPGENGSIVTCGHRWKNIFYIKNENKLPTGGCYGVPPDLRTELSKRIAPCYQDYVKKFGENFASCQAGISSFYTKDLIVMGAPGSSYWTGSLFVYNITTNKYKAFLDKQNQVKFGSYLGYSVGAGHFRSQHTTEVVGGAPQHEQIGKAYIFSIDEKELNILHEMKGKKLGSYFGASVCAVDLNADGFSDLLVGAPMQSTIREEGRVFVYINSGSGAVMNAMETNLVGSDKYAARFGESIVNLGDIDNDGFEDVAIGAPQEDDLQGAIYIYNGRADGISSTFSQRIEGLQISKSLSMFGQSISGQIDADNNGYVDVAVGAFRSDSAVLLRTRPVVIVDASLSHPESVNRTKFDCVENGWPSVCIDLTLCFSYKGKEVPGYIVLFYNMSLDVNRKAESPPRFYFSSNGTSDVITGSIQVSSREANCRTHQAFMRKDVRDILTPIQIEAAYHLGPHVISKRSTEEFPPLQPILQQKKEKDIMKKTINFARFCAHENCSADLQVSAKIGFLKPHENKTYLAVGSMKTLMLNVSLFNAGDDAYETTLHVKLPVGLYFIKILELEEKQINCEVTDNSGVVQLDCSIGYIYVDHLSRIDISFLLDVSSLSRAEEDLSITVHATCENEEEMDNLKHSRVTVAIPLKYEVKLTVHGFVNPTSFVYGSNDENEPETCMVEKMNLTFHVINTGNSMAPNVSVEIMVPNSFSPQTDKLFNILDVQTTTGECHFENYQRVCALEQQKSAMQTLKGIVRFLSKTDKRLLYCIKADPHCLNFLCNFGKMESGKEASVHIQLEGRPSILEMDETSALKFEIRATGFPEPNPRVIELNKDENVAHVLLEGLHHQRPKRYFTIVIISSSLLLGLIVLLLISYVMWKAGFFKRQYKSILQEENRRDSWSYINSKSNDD
AP-2 complex subunit beta (Homo sapiens), sequence (P63010 whole entry, looked up, the tested form may be a part, one chain of several): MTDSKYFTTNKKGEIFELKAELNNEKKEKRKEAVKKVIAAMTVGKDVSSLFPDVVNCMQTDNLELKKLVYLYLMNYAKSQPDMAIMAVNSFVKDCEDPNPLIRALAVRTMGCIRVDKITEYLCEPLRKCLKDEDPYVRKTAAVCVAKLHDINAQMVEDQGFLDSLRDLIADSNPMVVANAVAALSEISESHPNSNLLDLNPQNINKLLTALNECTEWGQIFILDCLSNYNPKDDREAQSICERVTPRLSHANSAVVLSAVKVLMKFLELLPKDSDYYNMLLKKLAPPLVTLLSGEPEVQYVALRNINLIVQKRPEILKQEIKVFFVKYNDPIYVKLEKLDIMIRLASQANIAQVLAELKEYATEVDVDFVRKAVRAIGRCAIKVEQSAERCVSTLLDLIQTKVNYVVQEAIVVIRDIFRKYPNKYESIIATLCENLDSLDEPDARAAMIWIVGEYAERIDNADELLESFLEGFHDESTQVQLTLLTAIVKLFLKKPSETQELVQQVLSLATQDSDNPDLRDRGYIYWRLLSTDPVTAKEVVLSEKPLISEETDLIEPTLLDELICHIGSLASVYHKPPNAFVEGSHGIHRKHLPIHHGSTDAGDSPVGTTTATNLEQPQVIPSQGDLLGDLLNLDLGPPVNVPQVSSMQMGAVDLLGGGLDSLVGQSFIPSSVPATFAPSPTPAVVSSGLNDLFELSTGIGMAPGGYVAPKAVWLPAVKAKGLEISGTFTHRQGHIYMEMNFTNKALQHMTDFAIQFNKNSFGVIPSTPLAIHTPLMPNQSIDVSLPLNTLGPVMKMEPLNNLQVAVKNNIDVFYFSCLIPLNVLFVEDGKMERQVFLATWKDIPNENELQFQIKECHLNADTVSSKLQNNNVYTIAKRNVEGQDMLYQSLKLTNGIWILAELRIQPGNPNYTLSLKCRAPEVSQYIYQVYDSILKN
Beta-adrenergic receptor kinase 1 (Homo sapiens), sequence (P25098 whole entry, looked up): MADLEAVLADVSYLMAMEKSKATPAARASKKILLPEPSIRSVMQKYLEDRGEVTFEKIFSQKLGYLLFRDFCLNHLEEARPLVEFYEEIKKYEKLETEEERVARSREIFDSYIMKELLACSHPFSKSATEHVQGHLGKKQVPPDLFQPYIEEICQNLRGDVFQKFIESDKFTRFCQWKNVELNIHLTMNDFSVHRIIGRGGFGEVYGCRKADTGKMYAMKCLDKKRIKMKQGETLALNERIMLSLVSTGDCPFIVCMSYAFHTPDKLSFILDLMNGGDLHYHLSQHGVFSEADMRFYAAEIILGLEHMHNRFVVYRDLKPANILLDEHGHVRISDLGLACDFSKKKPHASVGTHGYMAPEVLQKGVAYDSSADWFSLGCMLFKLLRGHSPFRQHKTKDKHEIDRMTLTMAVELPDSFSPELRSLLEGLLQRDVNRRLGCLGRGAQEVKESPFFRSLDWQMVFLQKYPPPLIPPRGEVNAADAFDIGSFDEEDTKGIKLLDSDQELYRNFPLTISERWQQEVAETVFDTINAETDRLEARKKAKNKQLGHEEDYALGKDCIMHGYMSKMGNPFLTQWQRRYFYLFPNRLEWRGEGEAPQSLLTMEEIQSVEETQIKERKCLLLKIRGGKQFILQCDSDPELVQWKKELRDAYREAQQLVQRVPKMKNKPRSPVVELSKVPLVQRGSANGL
ATP-binding cassette sub-family B member 6 (Homo sapiens), sequence (Q9NP58 whole entry, looked up): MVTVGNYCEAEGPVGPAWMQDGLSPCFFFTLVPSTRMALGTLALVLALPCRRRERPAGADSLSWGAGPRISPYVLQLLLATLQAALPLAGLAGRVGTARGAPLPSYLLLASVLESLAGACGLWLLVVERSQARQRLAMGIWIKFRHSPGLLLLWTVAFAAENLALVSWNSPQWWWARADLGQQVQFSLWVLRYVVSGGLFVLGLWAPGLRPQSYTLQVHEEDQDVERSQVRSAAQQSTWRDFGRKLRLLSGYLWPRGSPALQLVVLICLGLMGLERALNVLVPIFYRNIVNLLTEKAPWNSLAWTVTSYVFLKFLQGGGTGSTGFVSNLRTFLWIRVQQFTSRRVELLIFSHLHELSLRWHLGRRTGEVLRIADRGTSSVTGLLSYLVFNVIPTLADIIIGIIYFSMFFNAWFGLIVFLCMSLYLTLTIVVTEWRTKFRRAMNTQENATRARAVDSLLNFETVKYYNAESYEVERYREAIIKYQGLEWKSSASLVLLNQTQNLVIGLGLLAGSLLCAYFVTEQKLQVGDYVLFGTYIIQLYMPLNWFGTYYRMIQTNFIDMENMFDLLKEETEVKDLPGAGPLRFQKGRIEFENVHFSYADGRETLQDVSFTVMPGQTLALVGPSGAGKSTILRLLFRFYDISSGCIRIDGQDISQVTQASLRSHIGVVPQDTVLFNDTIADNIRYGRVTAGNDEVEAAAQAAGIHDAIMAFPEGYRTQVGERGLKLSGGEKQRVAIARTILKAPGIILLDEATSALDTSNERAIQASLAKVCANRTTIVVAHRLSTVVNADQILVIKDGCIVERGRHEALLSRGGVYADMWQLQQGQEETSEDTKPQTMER

CC(=O)[C@H]1CC[C@H]2[C@@H]3CCC4=CC(=O)CC[C@]4(C)[C@H]3CC[C@]12C
98%: GFP response, % of DMSO [9, 22]
97.9%: GFP response relative to DMSO [7, 23]
64%: double positive events [10]
96.4%: GFP response, % of DMSO [9, 21]
inactive: percent of DMSO control GFP [1] 100% | GFP response vs DMSO [2] 108% | percent response of DMSO control [3] 98.6% | GFP response vs DMSO [4] 94.8% | GFP response, % of DMSO [5] 104% | GFP response vs DMSO [6] 99.9% | GFP response relative to DMSO [7] 100% | GFP response vs DMSO [8] 99.5% | GFP response, % of DMSO [9] 97.8% | vesicle binding response [10] 119% | inhibition [11] 21.7% | superoxide response (% of plate) [12] 136% | aptamer binding inhibition [13] 5% | response [14] -14.3% | inhibition [15] -3.41% | response [16] 5.39% | binding (% of control) [17] 99.6% | efflux inhibition (fraction of control) [18] 0.275 | inhibition [19] 0% | differentiation response [20] -1.65%
99.3%: GFP response vs DMSO [6, 21]
101%: GFP response relative to DMSO [7, 24]
100%: GFP response vs DMSO [6, 22]

CC(=O)OCC(=O)[C@H]1CC[C@H]2[C@@H]3CCC4=CC(=O)CC[C@]4(C)[C@H]3CC[C@]12C
inactive: percent of DMSO control GFP [1] 89.1% | GFP response vs DMSO [2] 103% | percent response of DMSO control [3] 108% | GFP response vs DMSO [4] 73.2% | GFP response, % of DMSO [5] 86.3% | GFP response vs DMSO [6] 95.8% | GFP response relative to DMSO [7] 103% | GFP response vs DMSO [8] 97.5% | GFP response, % of DMSO [9] 97.8% | vesicle binding response [10] 113% | inhibition [11] -1.3% | superoxide response (% of plate) [12] 119% | aptamer binding inhibition [13] -1% | response [14] -16.7% | inhibition [15] -3.8% | response [16] -1.21% | binding (% of control) [17] 105% | efflux inhibition (fraction of control) [18] -0.28 | inhibition [19] 8% | differentiation response [20] -1.64%
99.3%: GFP response relative to DMSO [7, 23]
106%: GFP response relative to DMSO [7, 24]
96.5%: GFP response vs DMSO [6, 22]
98.3%: GFP response, % of DMSO [9, 21]
52.1%: double positive events [10]
99.1%: GFP response, % of DMSO [9, 22]
96.7%: GFP response vs DMSO [6, 21]

CCCCCCCC(=O)OCC(=O)[C@@]1(O)CC[C@H]2[C@@H]3CCC4=CC(=O)CC[C@]4(C)[C@H]3[C@@H](O)C[C@@]21C
active: efflux inhibition (fraction of control) [18] 0.74
92.6%: GFP response, % of DMSO [9, 22]
94%: GFP response, % of DMSO [9, 21]
58.8%: double positive events [10]
92.9%: GFP response relative to DMSO [7, 23]
96.4%: GFP response relative to DMSO [7, 24]
95.9%: GFP response vs DMSO [6, 21]
96.9%: GFP response vs DMSO [6, 22]
inactive: percent of DMSO control GFP [1] 102% | GFP response vs DMSO [2] 107% | percent response of DMSO control [3] 98.9% | GFP response vs DMSO [4] 96.6% | GFP response, % of DMSO [5] 98.3% | GFP response vs DMSO [6] 96.5% | GFP response relative to DMSO [7] 94.1% | GFP response vs DMSO [8] 103% | GFP response, % of DMSO [9] 93.1% | vesicle binding response [10] 182% | inhibition [11] 11% | superoxide response (% of plate) [12] 108% | aptamer binding inhibition [13] 4% | response [14] 0.19% | inhibition [15] -9.35% | response [16] 10.5% | binding (% of control) [17] 97.1% | inhibition [19] 14% | differentiation response [20] 5.13%

O=[N+]([O-])c1ccc(O)c2ncccc12
99.2%: GFP response vs DMSO [6, 22]
126%: GFP response, % of DMSO [9, 22]
59.9%: double positive events [10]
active: GFP response vs DMSO [4] 375% | GFP response, % of DMSO [5] 152% | GFP response relative to DMSO [7] 274% | superoxide response (% of plate) [12] 56.6% | response [16] 65.3%
245%: GFP response relative to DMSO [7, 24]
99.8%: GFP response vs DMSO [6, 21]
inactive: percent of DMSO control GFP [1] 99.7% | GFP response vs DMSO [2] 122% | percent response of DMSO control [3] 81.5% | GFP response vs DMSO [6] 104% | GFP response vs DMSO [8] 120% | GFP response, % of DMSO [9] 138% | vesicle binding response [10] 159% | inhibition [11] -1.12% | aptamer binding inhibition [13] 0% | response [14] -20% | inhibition [15] -6.92% | binding (% of control) [17] 83.2% | efflux inhibition (fraction of control) [18] -0.13 | inhibition [19] 1% | differentiation response [20] -3.02%
121%: GFP response, % of DMSO [9, 21]
